Source: the supplement of paper PMC10849652
About 7,900 targets were measured; listed, in parts, are those with a hit and a random draw of the rest. About 0.6% of all pairs of compound and target were hits. A number with no mark means an inactive call.

Assays:
Assay in all cases: log2 fold change, soluble protein after heating vs DMSO (PISA); higher = thermal stabilisation; K562 cells, 10 uM, 30 min; active = over 0.2 and 3.5 SD of the protein, either way, in both replicates (recomputed)
bafetinib = compound: Cc1ccc(NC(=O)c2ccc(CN3CC[C@H](N(C)C)C3)c(C(F)(F)F)c2)cc1Nc1nccc(-c2cncnc2)n1 [bafetinib]
In short: (§1)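 Quantification of soluble protein used TMTpro 16plex LC-MS/MS, with channel sums equalised. Samples were the supernatant after 21,000xg for 90 min of pooled aliquots from K562 cells (2×10^6 cells/mL) treated with 10 μM compound for 30 min, heated for 3 min over 48°C-58°C, and extracted in PBS with 0.5% NP-40 at 4°C. Values, from duplicates, describe thermal stability against control samples on a log2 fold-change scale.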

[1] = compound: Cc1cccc(CC(=O)N2CCc3c2ccc(-c2cn(C)c4ncnc(N)c24)c3F)n1
In short: as §1

nilotinib = compound: Cc1cn(-c2cc(NC(=O)c3ccc(C)c(Nc4nccc(-c5cccnc5)n4)c3)cc(C(F)(F)F)c2)cn1 [nilotinib]
In short: as §1

[2] = compound: Cc1nc(Nc2n[nH]c3c2CN(C(=O)N[C@H](CN(C)C)c2ccccc2)C3(C)C)c2sccc2n1
In short: as §1

dasatinib = compound: Cc1nc(Nc2ncc(C(=O)Nc3c(C)cccc3Cl)s2)cc(N2CCN(CCO)CC2)n1 [dasatinib]
In short: as §1

[3] = compound: Cc1ncc(-c2ccnc(Nc3ccc(S(C)(=O)=O)cc3)n2)n1C(C)C
In short: as §1

[4] = compound: Cn1cc(-c2ccc3c(c2)CCN3C(=O)Cc2cccc(C(F)(F)F)c2)c2c(N)ncnc21
In short: as §1

[5] = compound: Cn1cc(-c2ccc3nnc(C(F)(F)c4ccc5ncccc5c4)n3n2)cn1
In short: as §1

tipifarnib = compound: Cn1cncc1[C@@](N)(c1ccc(Cl)cc1)c1ccc2c(c1)c(-c1cccc(Cl)c1)cc(=O)n2C [tipifarnib]
In short: as §1

mubritinib = compound: FC(F)(F)c1ccc(/C=C/c2nc(COc3ccc(CCCCn4ccnn4)cc3)co2)cc1 [mubritinib]
In short: as §1

[6] = compound: NC(=O)Nc1cc(-c2cccc(F)c2)sc1C(=O)N[C@H]1CCCNC1
In short: as §1

[7] = compound: NC(=O)c1cnc(N[C@@H]2CCCC[C@@H]2N)nc1Nc1cccc(-n2nccn2)c1
In short: as §1

[8] = compound: NC1(c2ccc(-c3nc4ccn5c(=O)[nH]nc5c4cc3-c3ccccc3)cc2)CCC1
In short: as §1

[9] = compound: NCC(=O)Nc1ccc(-n2nc(C(F)(F)F)cc2-c2ccc3c(ccc4ccccc43)c2)cc1
In short: as §1

entinostat = compound: Nc1ccccc1NC(=O)c1ccc(CNC(=O)OCc2cccnc2)cc1 [entinostat]
In short: as §1

vorinostat = compound: O=C(CCCCCCC(=O)Nc1ccccc1)NO [vorinostat]
In short: as §1

citarinostat = compound: O=C(CCCCCCNC(=O)c1cnc(N(c2ccccc2)c2ccccc2Cl)nc1)NO [citarinostat]
In short: as §1

silmitasertib = compound: O=C(O)c1ccc2c(c1)nc(Nc1cccc(Cl)c1)c1ccncc12 [silmitasertib]
In short: as §1

[10] = compound: O=C1NC(=O)C(c2cnc3ccccn23)=C1c1cn2c3c(cc(F)cc13)CN(C(=O)N1CCCCC1)CC2
In short: as §1

[11] = compound: c1cc(OCCN2CCCCC2)cc(-c2n[nH]c3ccc(-c4nnc[nH]4)cc23)c1
In short: as §1

UniProt O43395, sequence (O43395 whole entry, looked up): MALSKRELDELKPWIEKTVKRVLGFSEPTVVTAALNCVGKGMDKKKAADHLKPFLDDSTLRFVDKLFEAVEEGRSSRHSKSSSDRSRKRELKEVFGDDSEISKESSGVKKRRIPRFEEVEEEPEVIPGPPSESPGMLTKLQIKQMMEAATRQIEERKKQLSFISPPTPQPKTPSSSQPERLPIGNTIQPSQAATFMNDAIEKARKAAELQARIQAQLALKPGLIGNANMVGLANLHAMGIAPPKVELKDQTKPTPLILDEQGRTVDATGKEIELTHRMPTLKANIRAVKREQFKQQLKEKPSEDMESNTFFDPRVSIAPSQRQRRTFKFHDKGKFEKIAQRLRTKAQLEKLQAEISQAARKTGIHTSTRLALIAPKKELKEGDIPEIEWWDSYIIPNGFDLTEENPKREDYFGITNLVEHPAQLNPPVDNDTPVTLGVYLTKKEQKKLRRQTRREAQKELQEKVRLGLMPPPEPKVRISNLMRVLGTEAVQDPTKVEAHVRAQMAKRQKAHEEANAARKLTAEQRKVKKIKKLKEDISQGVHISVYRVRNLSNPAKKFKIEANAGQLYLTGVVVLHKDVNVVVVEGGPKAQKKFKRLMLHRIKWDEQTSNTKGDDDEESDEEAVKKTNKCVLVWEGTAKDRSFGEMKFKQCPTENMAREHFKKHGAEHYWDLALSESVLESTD
UniProt Q9Y2I7, sequence (Q9Y2I7 whole entry, looked up): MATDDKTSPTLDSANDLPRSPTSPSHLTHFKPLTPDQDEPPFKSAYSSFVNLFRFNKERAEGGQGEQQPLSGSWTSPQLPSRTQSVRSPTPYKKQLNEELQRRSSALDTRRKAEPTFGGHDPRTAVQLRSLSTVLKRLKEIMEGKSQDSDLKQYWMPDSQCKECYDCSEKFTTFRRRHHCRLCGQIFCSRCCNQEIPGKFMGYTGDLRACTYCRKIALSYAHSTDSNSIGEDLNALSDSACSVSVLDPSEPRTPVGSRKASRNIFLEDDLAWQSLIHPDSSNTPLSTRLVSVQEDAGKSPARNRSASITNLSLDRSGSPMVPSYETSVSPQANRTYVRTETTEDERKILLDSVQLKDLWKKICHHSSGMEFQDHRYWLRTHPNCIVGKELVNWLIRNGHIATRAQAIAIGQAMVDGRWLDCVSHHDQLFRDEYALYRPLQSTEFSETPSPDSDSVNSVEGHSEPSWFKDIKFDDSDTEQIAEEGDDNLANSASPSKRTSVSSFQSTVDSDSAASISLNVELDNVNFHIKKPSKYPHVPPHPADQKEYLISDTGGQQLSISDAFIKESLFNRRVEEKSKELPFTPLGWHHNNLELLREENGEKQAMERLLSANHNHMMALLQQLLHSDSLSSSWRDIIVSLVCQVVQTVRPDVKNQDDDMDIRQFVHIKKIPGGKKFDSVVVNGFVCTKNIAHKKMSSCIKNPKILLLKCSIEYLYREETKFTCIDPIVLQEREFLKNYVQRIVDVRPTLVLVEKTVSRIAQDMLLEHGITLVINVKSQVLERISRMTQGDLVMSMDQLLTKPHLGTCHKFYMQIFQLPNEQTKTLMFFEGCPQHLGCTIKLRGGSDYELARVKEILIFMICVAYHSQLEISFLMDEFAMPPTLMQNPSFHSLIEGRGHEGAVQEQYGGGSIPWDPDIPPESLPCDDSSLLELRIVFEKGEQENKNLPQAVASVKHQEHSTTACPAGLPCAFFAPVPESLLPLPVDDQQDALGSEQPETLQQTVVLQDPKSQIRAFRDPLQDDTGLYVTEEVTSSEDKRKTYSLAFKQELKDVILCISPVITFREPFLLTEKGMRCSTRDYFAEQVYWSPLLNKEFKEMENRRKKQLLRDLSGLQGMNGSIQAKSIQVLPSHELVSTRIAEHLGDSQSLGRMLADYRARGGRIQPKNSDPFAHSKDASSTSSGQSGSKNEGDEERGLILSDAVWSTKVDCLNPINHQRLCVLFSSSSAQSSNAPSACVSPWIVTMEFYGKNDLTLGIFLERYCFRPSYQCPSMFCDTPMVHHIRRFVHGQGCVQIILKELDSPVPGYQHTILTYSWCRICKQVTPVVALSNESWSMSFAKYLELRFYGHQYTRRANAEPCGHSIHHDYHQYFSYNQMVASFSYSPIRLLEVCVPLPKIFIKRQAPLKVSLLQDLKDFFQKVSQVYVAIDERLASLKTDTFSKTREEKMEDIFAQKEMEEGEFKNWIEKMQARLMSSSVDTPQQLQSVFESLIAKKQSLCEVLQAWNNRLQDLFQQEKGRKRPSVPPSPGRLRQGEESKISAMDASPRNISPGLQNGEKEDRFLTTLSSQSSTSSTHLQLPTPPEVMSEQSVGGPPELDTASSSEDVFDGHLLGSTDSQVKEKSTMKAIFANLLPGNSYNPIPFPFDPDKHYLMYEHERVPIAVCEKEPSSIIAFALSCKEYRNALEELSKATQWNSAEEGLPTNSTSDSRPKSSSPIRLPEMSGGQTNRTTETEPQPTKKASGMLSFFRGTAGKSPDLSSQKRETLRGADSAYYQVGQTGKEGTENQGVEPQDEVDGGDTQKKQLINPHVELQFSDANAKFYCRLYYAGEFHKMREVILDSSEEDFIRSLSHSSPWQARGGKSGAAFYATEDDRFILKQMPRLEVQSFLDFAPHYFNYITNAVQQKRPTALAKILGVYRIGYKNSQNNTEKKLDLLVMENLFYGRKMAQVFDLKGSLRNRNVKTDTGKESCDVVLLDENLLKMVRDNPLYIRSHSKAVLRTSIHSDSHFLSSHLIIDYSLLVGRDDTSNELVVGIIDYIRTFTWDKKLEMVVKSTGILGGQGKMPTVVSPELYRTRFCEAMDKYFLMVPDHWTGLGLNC
UniProt Q99460, sequence (Q99460 whole entry, looked up): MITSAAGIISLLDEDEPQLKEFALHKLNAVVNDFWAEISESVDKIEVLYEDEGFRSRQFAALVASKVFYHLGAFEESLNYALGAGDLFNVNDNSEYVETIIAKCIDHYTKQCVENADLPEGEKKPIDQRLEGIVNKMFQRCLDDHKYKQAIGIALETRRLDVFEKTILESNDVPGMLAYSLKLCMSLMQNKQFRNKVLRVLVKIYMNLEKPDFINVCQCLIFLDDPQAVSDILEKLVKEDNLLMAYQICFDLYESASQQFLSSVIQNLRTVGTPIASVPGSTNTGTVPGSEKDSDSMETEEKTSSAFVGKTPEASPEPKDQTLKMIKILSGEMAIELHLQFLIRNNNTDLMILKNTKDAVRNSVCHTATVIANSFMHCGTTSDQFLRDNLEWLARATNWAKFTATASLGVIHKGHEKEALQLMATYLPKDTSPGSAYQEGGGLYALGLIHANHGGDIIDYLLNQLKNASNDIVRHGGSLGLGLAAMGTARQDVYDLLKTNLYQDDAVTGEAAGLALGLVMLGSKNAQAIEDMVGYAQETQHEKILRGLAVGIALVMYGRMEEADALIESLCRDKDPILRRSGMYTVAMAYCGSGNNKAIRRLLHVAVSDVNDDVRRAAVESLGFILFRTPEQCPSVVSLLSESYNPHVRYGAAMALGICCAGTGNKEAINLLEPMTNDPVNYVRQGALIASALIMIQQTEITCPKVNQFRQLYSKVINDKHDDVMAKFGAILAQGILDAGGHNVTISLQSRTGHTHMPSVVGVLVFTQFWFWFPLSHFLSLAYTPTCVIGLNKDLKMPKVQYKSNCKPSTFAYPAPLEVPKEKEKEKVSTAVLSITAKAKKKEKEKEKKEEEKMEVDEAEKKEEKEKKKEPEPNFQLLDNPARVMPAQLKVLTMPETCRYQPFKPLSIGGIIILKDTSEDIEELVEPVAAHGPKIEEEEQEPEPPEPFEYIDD
UniProt Q8WXF1, sequence (Q8WXF1 whole entry, looked up): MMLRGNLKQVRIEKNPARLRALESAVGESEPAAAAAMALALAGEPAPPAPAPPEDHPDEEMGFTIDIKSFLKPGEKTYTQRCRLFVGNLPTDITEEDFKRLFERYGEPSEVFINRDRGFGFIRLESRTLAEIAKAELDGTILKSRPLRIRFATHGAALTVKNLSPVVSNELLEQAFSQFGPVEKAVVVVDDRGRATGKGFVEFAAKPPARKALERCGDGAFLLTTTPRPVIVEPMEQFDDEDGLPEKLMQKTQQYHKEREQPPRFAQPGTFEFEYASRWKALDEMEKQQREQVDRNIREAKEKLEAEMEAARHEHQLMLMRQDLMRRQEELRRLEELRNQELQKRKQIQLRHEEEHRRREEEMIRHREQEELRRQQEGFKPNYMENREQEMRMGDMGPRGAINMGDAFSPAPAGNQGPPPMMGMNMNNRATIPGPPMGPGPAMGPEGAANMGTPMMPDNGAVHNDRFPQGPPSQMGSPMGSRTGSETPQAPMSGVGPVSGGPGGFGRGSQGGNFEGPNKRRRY
UniProt Q6P4A8, sequence (Q6P4A8 whole entry, looked up): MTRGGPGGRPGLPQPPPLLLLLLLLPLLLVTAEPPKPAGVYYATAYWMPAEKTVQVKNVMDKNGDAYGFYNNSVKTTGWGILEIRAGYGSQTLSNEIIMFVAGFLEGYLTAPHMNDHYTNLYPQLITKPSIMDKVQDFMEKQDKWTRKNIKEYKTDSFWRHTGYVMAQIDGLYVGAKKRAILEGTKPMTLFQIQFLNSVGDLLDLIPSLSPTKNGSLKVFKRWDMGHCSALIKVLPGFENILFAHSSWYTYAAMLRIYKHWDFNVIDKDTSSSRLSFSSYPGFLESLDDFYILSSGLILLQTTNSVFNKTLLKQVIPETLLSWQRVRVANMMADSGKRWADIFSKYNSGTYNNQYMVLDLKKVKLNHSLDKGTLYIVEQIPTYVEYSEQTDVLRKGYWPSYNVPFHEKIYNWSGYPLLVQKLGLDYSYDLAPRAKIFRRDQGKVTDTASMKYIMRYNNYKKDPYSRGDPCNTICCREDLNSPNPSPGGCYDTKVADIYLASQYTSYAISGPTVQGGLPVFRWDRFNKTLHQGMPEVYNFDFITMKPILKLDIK

Target | log2 fold change (bafetinib) | log2 fold change [1] | log2 fold change (nilotinib) | log2 fold change [2] | log2 fold change (dasatinib) | log2 fold change [3] | log2 fold change [4] | log2 fold change [5] | log2 fold change (tipifarnib) | log2 fold change (mubritinib) | log2 fold change [6] | log2 fold change [7] | log2 fold change [8] | log2 fold change [9] | log2 fold change (entinostat) | log2 fold change (vorinostat) | log2 fold change (citarinostat) | log2 fold change (silmitasertib) | log2 fold change [10] | log2 fold change [11]
PRPF3 (UniProt O43395) | 0.048 | 0.072 | -0.044 | -0.201 | -0.114 | -0.152 | -0.149 | 0.018 | -0.011 | 0.118 | 0.026 | -0.029 | -0.099 | -0.077 | 0.064 | 0.128 | 0.194 | -0.014 | -0.063 | 0
PGGT1B (UniProt P53609) | -0.069 | -0.024 | -0.007 | -0.059 | 0.075 | 0.009 | -0.027 | 0.004 | 0.134 | 0.062 | -0.048 | -0.014 | -0.062 | -0.021 | -0.047 | -0.046 | 0.038 | 0.021 | 0.02 | -0.042
PSMD1 (UniProt Q99460) | 0.16 | 0.037 | 0.006 | 0.041 | 0.065 | -0.017 | -0.102 | 0.019 | 0.068 | -0.019 | 0.086 | 0.007 | -0.013 | 0.068 | 0.006 | 0.013 | 0.014 | -0.019 | 0.094 | -0.057
PIKFYVE (UniProt Q9Y2I7) | -0.031 | 0.153 | -0.015 | 0.045 | -0.061 | -0.092 | 0.005 | 0.031 | 0.108 | 0.017 | 0.029 | -0.055 | -0.256 | -0.072 | 0.09 | 0.021 | -0.047 | 0.006 | -0.069 | -0.08
PNPLA2 (UniProt Q96AD5) | 0.084 | -0.334 | 0.049 | -0.112 | -0.113 | -0.118 | 0.056 | 0.049 | -0.026 | 0.113 | -0.075 | -0.01 | -0.05 | -0.004 | 0.078 | 0.192 | 0.087 | 0.065 | 0.012 | -0.138
PSPC1 (UniProt Q8WXF1) | 0.015 | 0.088 | -0.004 | -0.179 | -0.02 | -0.112 | -0.003 | 0 | -0.004 | -0.033 | -0.001 | -0.039 | 0.021 | -0.027 | -0.014 | 0.14 | 0.067 | -0.032 | -0.074 | -0.057
PRKCQ (UniProt Q04759) | -0.027 | 0.024 | -0.051 | -0.821 (active) | -0.171 | 0.003 | 0.069 | 0.031 | -0.134 | 0.12 | -0.337 (active) | -0.135 | -0.198 | -0.052 | 0.002 | 0.035 | 0.001 | 0.002 | -0.021 | -0.187
PLBD1 (UniProt Q6P4A8) | -0.143 | 0 | 0.021 | -0.029 | -0.063 | -0.035 | 0.041 | 0.081 | 0.038 | 0.052 | 0.008 | -0.061 | -0.076 | -0.039 | 0.008 | -0.038 | -0.018 | 0.003 | -0.027 | 0.409
